Measurements as given in PubChem BioAssay AID623870 (Broad Institute, 2012).
Hit rate of the full screen: of about 390,000 compounds, about 2,600 (0.67%) were called active. The sample as a whole holds a higher share of actives than the screen did. A number with no mark means an inactive call.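 How the source made its calls: active means mean inhibition of replicates at least 50% and at least half of replicates each reaching 50%; inconclusive means half or more replicates reach 50% but mean below 50%; inactive means the rest.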

Biological target: Transforming acidic coiled-coil-containing protein 3 (Homo sapiens) (UniProt Q9Y6A5)
Assay: disruptors of ARNT/TACC3 protein interaction, primary screen, biochemical, AlphaScreen, single concentration (AID 623870);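 further: 0% = complete ARNT plus TACC3 wells and 100% = ARNT alone without TACC3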
Settings: AlphaScreen His-ARNT PAS-B/GST-TACC3 binding, luminescence; at 9.99 µM; hits give high values; TACC3 fragment carries E629A point mutation

In order of rising inhibition:
1. CCOc1ccc(N/C(N)=N/c2nc(C)c(C)c(=O)[nH]2)cc1  -20.7%
2. CC(=O)Nc1ccc2c(c1)C(=O)N(C)[C@H]1CC[C@@H](CC(=O)NCC3CC3)O[C@H]1CO2  -14.7%
3. C[C@H]1CN([C@@H](C)CO)C(=O)Cc2cc(NS(C)(=O)=O)ccc2O[C@@H]1CN(C)S(=O)(=O)c1cccs1  -10.4%
4. O=c1cc(CCl)nc2scc(-c3ccccc3)n12  -9.12%
5. O=C(C[C@H]1C[C@@H]2c3cc(NC(=O)C4CCOCC4)ccc3O[C@@H]2[C@H](CO)O1)NCC1CC1  -7.92%
6. Cc1ccc(S(=O)(=O)Nc2ccc3c(c2)C(=O)N([C@H](C)CO)C[C@H](C)[C@H](CN(C)S(C)(=O)=O)O3)cc1  -7.55%
7. CN1CCN(C(=O)c2cc3c(c(-c4cccc(-c5ccc(C(=O)N(C)C)cc5)c4)n2)[C@@H](CCO)N([S@](=O)C(C)(C)C)C3)CC1  -5.08%
8. CCCNC(=O)N(C)C[C@H]1Oc2ncc(-c3cccc(C#N)c3)cc2C(=O)N([C@@H](C)CO)C[C@@H]1C  -5.02%
9. COc1ccc(S(=O)(=O)N[C@@H]2CC[C@@H](CC(=O)NCCc3ccccc3)O[C@@H]2CO)cc1  -3.62%
10. C[C@@H]1CN([C@H](C)CO)C(=O)c2cc(NC(=O)Nc3ccccc3)ccc2O[C@@H](C)CCCCO[C@@H]1CN(C)S(=O)(=O)c1ccc(F)cc1  -3.52%
11. CN(C)Cc1cn(CC[C@H]2CC[C@H](NS(=O)(=O)c3ccccc3)[C@@H](CO)O2)nn1  -3.47%
12. N/C(=N\OC(=O)CCC1CCCCC1)c1ccccn1  -3.39%
13. CN(C)Cc1cn(CC[C@H]2CC[C@@H](NS(=O)(=O)c3ccccc3)[C@H](CO)O2)nn1  -3.27%
14. C[C@@H]1CN([C@H](C)CO)C(=O)c2cc(C#CC3(O)CCCC3)cnc2O[C@H]1CN(C)Cc1ccncc1  -3.19%
15. C[C@@H]1CN([C@@H](C)CO)C(=O)c2cc(-c3cncnc3)cnc2O[C@@H]1CN(C)C(=O)c1ccccc1F  -2.75%
16. Cc1ccc(S(=O)(=O)Nc2ccc3c(c2)C(=O)N([C@H](C)CO)C[C@H](C)[C@H](CN(C)C(=O)NC(C)C)OCCCC[C@@H](C)O3)cc1  -2.46%
17. O=C(C[C@@H]1C[C@@H]2c3cc(NS(=O)(=O)c4ccc(F)cc4)ccc3O[C@@H]2[C@H](CO)O1)NCc1ccccc1F  -1.77%
18. C[C@@H]1CN([C@H](C)CO)S(=O)(=O)c2ccc(C#CCN(C)C)cc2O[C@@H]1CN(C)C(=O)CN(C)C  -1.64%
19. C[C@H]1CN([C@@H](C)CO)C(=O)c2cc(C3=CCCC3)cnc2O[C@@H]1CN(C)C(=O)c1ccccc1  -1.02%
20. O=C(C[C@@H]1CC[C@H]2[C@@H](COC[C@H](O)CN2C(=O)Nc2ccc(Cl)cc2)O1)NCC1CC1  -0.418%
21. CC(C)CN(C(=O)COC(=O)c1ccc2ccccc2c1)c1c(N)n(Cc2ccccc2)c(=O)[nH]c1=O  -0.235%
22. CCS(=O)(=O)N1CCCCN2[C@@H](CO)[C@@H](c3ccc(-c4ccccc4)cc3)[C@@H]2C1  -0.151%
23. O=C(C[C@@H]1CC[C@@H]2[C@H](COC[C@@H](O)CN2Cc2ccccc2)O1)NCCc1ccccc1  0.273%
24. C[C@@H]1CN([C@H](C)CO)C(=O)Cc2cc(NC(=O)CCCN(C)C)ccc2O[C@H]1CN(C)CC1CCCCC1  0.403%
25. O=C(CCNC(=O)c1ccccc1)NN=Cc1ccc(Br)o1  0.9%
26. CCOC(=O)c1ccc(NC(=O)C2CC(=O)Nc3nc4ccccc4n32)cc1 (stereo not drawn)  1.15%
27. Clc1ccc(-c2cc(COc3ccccc3)no2)cc1Cl  1.19%
28. O=C(CCNc1n[nH]c(=O)[nH]c1=O)N/N=C\c1ccc(Br)cc1  1.48%
29. N/C(Cc1ccc([N+](=O)[O-])cc1)=N\OC(=O)COc1ccc2ccccc2c1  1.55%
30. O=C(NCCCn1ccnc1)c1cc(-c2ccccc2)on1  1.74%
31. Cc1cccc(S(=O)(=O)N[C@H]2CC[C@@H](CCNS(=O)(=O)c3ccccc3F)O[C@H]2CO)c1  1.77%
32. CCC(=O)N(C)C[C@H]1Oc2cc(C#CCOC)ccc2S(=O)(=O)N([C@H](C)CO)C[C@H]1C  1.93%
33. C[C@@H]1CN([C@@H](C)CO)C(=O)c2cc(-c3cccc(F)c3)cnc2O[C@@H]1CN(C)Cc1ccccc1  1.97%
34. CCCN1[C@H](C(=O)N[C@H](C)c2ccccc2)[C@@H](CO)[C@@H]2Cn3c(ccc(-c4cccc(F)c4)c3=O)[C@@H]21  2.44%
35. COc1ccc(-c2ccc(CNCCCN3CCOCC3)o2)cc1Cl  2.81%
36. C[C@@H]1CN([C@H](C)CO)C(=O)Cc2cc(NC(=O)CCC(F)(F)F)ccc2O[C@@H]1CN(C)CC1CCCCC1  2.83%
37. CO[C@H](CN(C)C(=O)c1cnccn1)[C@@H](C)CN([C@@H](C)CO)S(=O)(=O)c1ccc(C)cc1  3.1%
38. C[C@@H]1CN([C@@H](C)CO)C(=O)c2cc(C3=CCCC3)cnc2O[C@@H]1CN(C)C(=O)Cc1ccncc1  3.47%
39. O=C(N[C@H]1CC[C@H](CCNS(=O)(=O)c2ccc(F)cc2)O[C@H]1CO)c1cccc(F)c1  3.52%
40. COc1ccc(C#Cc2cnc3c(c2)C(=O)N([C@H](C)CO)C[C@H](C)[C@H](CN(C)C(=O)CC2CC2)O3)cc1  3.95%
41. CN1C(=O)c2cc(NS(=O)(=O)c3ccc(Cl)cc3)ccc2OC[C@H]2O[C@@H](CC(=O)O)CC[C@H]21  4.03%
42. O=C(N[C@@H]1CC[C@H](CCn2cc(-c3ccccc3)nn2)O[C@H]1CO)c1cnccn1  4.06%
43. COCC(=O)N1C[C@H]2[C@@H](c3ccccc31)[C@@H](CO)N2Cc1ccccc1  4.41%
44. COc1cc(CNCc2ccc(OC)c3ccccc23)cc(OC)c1OC  4.98%
45. COc1ccc(-c2ccc3c(c2)O[C@H](CN(C)Cc2ccccc2C(=O)O)[C@H](C)CN([C@@H](C)CO)S3(=O)=O)cc1  5.2%
46. O=c1nc(N/N=C/c2ccco2)cn[nH]1  5.23%
47. COc1ccc(-n2c(O)c(C=NCC(c3ccco3)N3CCCC3)c3ccccc3c2=O)cc1OC (stereo not drawn)  5.52%
48. CCCC#Cc1ccc2c(c1)O[C@@H](CN(C)C(=O)CC)[C@@H](C)CN([C@H](C)CO)S2(=O)=O  5.6%
49. CC(C)OC(=O)N(C)C[C@@H]1OCc2ccccc2-c2c(n(C)c3ccccc23)C(=O)N([C@H](C)CO)C[C@H]1C  5.73%
50. CC(C)(C)[S@](=O)N1Cc2cc(C(=O)N3CCCCC3)nc(-c3cccc(-c4ccccc4F)c3)c2[C@@H]1CCO  9.08%
51. COc1ccccc1S(=O)(=O)N1CC[C@H]2[C@@H](CO)N(C)c3ccc(C#Cc4ccccc4)cc3[C@H]21  9.34%
52. CN(C)C(=O)[C@@H]1[C@@H](CO)[C@@H]2Cn3c(cccc3=O)[C@H]1N2CC1CCCCC1  10.9%
53. Cn1c(=O)c2c(nc(N/N=C/c3cccs3)n2Cc2ccc(Br)cc2)n(C)c1=O  12.7%
54. O=C(C[C@H]1CC[C@H]2[C@@H](COC[C@H](O)CN2Cc2ccncc2)O1)NCC1CC1  14.4%
55. O=C(NCCCn1ccnc1)c1cc(Br)c(Br)s1  15.4%
56. O=C1O[C@@H](c2ccccc2)[C@@H](c2ccccc2)N2[C@@H](c3ccccc3OCCO)[C@]3(C(=O)Nc4ccccc43)[C@@H](C(=O)N3CCCCCCC3)[C@H]12  29.4%
57. CCOc1cc(CNCc2ccccn2)ccc1OCC(=O)NC(C)(C)C  36.2%
58. O=C(N[C@@H]1CC[C@@H](CCn2cc(-c3ccccn3)nn2)O[C@@H]1CO)c1ccccc1  40.7%
59. O=C([C@H]1[C@H](CO)[C@H]2Cn3c(ccc(-c4ccccc4)c3=O)[C@@H]1N2Cc1cccnc1)N1CCOCC1  42.2%

In the case of CCOc1ccc(-n2c(O)c(/C=N/Nc3nnc(C)c(=O)[nH]3)c3ccccc3c2=O)cc1, the inhibition is reported as 66.5% (active).
In the case of Cc1nnc(N/N=C/c2ccccn2)[nH]c1=O, the inhibition is reported as 61.4% (active).
Fc1ccc(-c2ccc(CNCc3ccccn3)o2)cc1Cl was tested, and the inhibition was 59.1% (active).
O=C(CCCO)N/N=C/c1cc(Br)ccc1O was tested, and the inhibition was 80.7% (active).
For COc1ccc2ccccc2c1CNCc1ccccn1, the inhibition was 55.2% (active).
For N/C(=N\OC(=O)Cc1ccc([N+](=O)[O-])cc1)c1ccccn1, the inhibition was 55.4% (active).
CCOC(=O)c1ccc(Nc2cc3ccccc3c(=O)[nH]2)cc1 was tested, and the inhibition was 4.54% (active).
In the case of OCCn1c(-c2ccccc2)csc1=Nc1ccccc1, the inhibition is reported as 51% (active).
In the case of N#Cc1c(N2CCCCC2)nc(N)c2c(N)nc(SCC(=O)O)cc12, the inhibition is reported as 80.8% (active).
With COc1ccccc1-c1cccc(-c2nc(C(=O)N3CCN(C)CC3)cc3c2[C@H](CCO)N([S@@](=O)C(C)(C)C)C3)c1 the inhibition was 51.3% (active).
With O=C(NCCCn1ccnc1)c1cc2c(s1)CCCC2 the inhibition was 49.3% (active).
In the case of Cc1n[nH]c(=O)nc1N/N=C/c1cccs1, the inhibition is reported as 67.8% (active).
With O=S(=O)(N[C@@H]1CC[C@@H](CCn2cc(-c3ccccn3)nn2)O[C@@H]1CO)c1cccc(Cl)c1 the inhibition was 69.9% (active).
O=C(N[C@@H]1CC[C@H](CCn2cc(-c3ccccn3)nn2)O[C@@H]1CO)c1ccccc1 was tested, and the inhibition was 87.5% (active).
